Active and inactive are the calls of the source. The calls were made as follows: active = hit-call score of the fitted dose curve at least 0.9, where 1 is the maximum; inactive = score below 0.9.
Key:
[1] = read-out: Macrophage colony-stimulating factor (MCSF), CSF1 (gene 1435); assay: BSK_hDFCGF_MCSF: BioMAP Diversity Plus: hDFCGF Assay for Macrophage colony-stimulating factor (MCSF) Biomarker Activity (AID 2283060); conditions: primary human foreskin fibroblasts; actives raise or lower the signal
How it was run: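 M-CSF levels read by ELISA at 24 h post-dosing in human skin fibroblasts. Parallel cultures stained with SRB assessed cytotoxicity at the same time point; response fitted in both directions against the DMSO baseline.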

[2] = BSK_hDFCGF_SRB: Viability Assessment in the BioMAP Diversity Plus: hDFCGF Assay (AID 2283061); conditions: primary human foreskin fibroblasts;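 also: cells exposed to compound for 24 h before the read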
How it was run: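 Viability was read as total protein: after 10% TCA fixation, wells were stained with 0.1% sulforhodamine B and read at 560 nm. Primary human foreskin fibroblasts were dosed for 24 h, with bidirectional fitting versus DMSO.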

[3] = read-out: TIMP metallopeptidase inhibitor 1 (TIMP1), TIMP1 (gene 7076); assay: BSK_hDFCGF_TIMP1: BioMAP Diversity Plus: hDFCGF Assay for TIMP metallopeptidase inhibitor 1 (TIMP1) Biomarker Activity (AID 2283062); conditions: primary human foreskin fibroblasts; actives raise or lower the signal
How it was run: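 TIMP-1 measured by ELISA 24 h after chemical dosing of primary human skin fibroblasts, with gain or loss fitted relative to DMSO. Parallel SRB staining (560 nm) monitored overt cytotoxicity.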

[4] = read-out: Monokine induced gamma interferon (MIG), CXCL9 (gene 4283); assay: BSK_hDFCGF_MIG: BioMAP Diversity Plus: hDFCGF Assay for Monokine induced gamma interferon (MIG) Biomarker Activity (AID 2283063); conditions: primary human foreskin fibroblasts; actives raise or lower the signal
How it was run: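 Human primary foreskin fibroblasts in the hDFCGF system, exposed to test chemical for 24 h; MIG measured by ELISA. Bidirectional curve fitting against DMSO negative control as activity baseline.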

[5] = read-out: Matrix Metallopeptidase 1 (MMP1), MMP1 (gene 4312); assay: BSK_hDFCGF_MMP1: BioMAP Diversity Plus: hDFCGF Assay for Matrix Metallopeptidase 1 (MMP1) Biomarker Activity (AID 2283064); conditions: primary human foreskin fibroblasts; actives raise or lower the signal
How it was run: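 hDFCGF primary fibroblasts (human foreskin); chemical added; 24 h; MMP1 by ELISA; bidirectional fit vs DMSO.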

[6] = read-out: Vascular cell adhesion molecule 1 (VCAM1), VCAM1 (gene 7412); assay: BSK_hDFCGF_VCAM1: BioMAP Diversity Plus: hDFCGF Assay for Vascular cell adhesion molecule 1 (VCAM1) Biomarker Activity (AID 2283065); conditions: primary human foreskin fibroblasts; actives raise or lower the signal;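 as to AC50: VCAM-1 protein level quantified by ELISA after 24 h chemical exposure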
How it was run: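 ELISA readout of VCAM-1 on human dermal fibroblast primary cultures, 24 h after chemical exposure. Gain or loss of signal fitted in both directions against DMSO baseline.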

[7] = read-out: Plasminogen activator inhibitor-1 (PAI1), SERPINE1 (gene 5054); assay: BSK_hDFCGF_PAI1: BioMAP Diversity Plus: hDFCGF Assay for Plasminogen activator inhibitor-1 (PAI1) Biomarker Activity (AID 2283066); conditions: primary human foreskin fibroblasts; actives raise or lower the signal
How it was run: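 Human foreskin fibroblast primary cells, 24 h chemical exposure; PAI-1 measured by ELISA. Bidirectional fitting relative to DMSO; parallel cultures stained with SRB for total protein to flag overt cytotoxicity.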

[8] = read-out: Intercellular Adhesion Molecule 1 (ICAM1), ICAM1 (gene 3383); assay: BSK_KF3CT_ICAM1: BioMAP Diversity Plus: KF3CT Assay for Intercellular Adhesion Molecule 1 (ICAM1) Biomarker Activity (AID 2283067); conditions: primary human keratinocytes with fibroblasts; actives raise or lower the signal
How it was run: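 Cell-surface ICAM-1 was measured by ELISA 24 h after dosing primary human skin keratinocytes co-cultured with fibroblasts. Parallel SRB staining tracked overt cytotoxicity. Gain or loss of signal was fitted relative to DMSO.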

[9] = read-out: Interferon-gamma inducible Protein 10 (IP10), CXCL10 (gene 3627); assay: BSK_KF3CT_IP10: BioMAP Diversity Plus: KF3CT Assay for Interferon-gamma inducible Protein 10 (IP10) Biomarker Activity (AID 2283068); conditions: primary human keratinocytes with fibroblasts; actives raise or lower the signal
How it was run: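 Signal is secreted/surface IP-10 by ELISA in a human primary skin co-culture of keratinocytes and foreskin fibroblasts, taken 24 h post-dosing; DMSO served as negative control.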

[10] = BSK_KF3CT_SRB: Viability Assessment in the BioMAP Diversity Plus: KF3CT Assay (AID 2283069); conditions: primary human keratinocytes with fibroblasts;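 also: total protein by sulforhodamine B staining as a cytotoxicity measure; read 24 h after compound addition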
How it was run: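 Keratinocytes co-cultured with foreskin fibroblasts (human primary); chemical added, 24 h; fix 10% TCA, stain 0.1% SRB, A560. Bidirectional fit vs DMSO.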

[11] = read-out: Interleukin-1 alpha (IL1a), IL1A (gene 3552); assay: BSK_KF3CT_IL1a: BioMAP Diversity Plus: KF3CT Assay for Interleukin-1 alpha (IL1a) Biomarker Activity (AID 2283070); conditions: primary human keratinocytes with fibroblasts; actives raise or lower the signal
How it was run: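 Chemicals were dosed onto co-cultured human keratinocytes and foreskin fibroblasts, IL-1a was quantified by ELISA at 24 h, and activity was fitted in both directions relative to DMSO controls.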

[12] = read-out: TIMP metallopeptidase inhibitor 2 (TIMP2), TIMP2 (gene 7077); assay: BSK_KF3CT_TIMP2: BioMAP Diversity Plus: KF3CT Assay for TIMP metallopeptidase inhibitor 2 (TIMP2) Biomarker Activity (AID 2283071); conditions: primary human keratinocytes with fibroblasts; actives raise or lower the signal
How it was run: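 Co-culture of human primary keratinocytes and foreskin fibroblasts, measured 24 h after chemical dosing. TIMP-2 quantified by ELISA and fitted in both directions relative to DMSO. Cytotoxicity checked in parallel cultures by SRB total-protein staining.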

[13] = read-out: Transforming growth factor beta 1 (TGFb1), TGFB1 (gene 7040); assay: BSK_KF3CT_TGFb1: BioMAP Diversity Plus: KF3CT Assay for Transforming growth factor beta 1 (TGFb1) Biomarker Activity (AID 2283072); conditions: primary human keratinocytes with fibroblasts; actives raise or lower the signal
How it was run: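 Human keratinocyte/foreskin fibroblast co-culture; TGF-b1 measured by ELISA 24 h after dosing, fitted bidirectionally versus DMSO. Cytotoxicity checked in parallel cultures by total protein (SRB staining, 560 nm).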

[14] = read-out: C-C motif chemokine 2 (Homo sapiens) (UniProt P13500); assay: BSK_KF3CT_MCP1: BioMAP Diversity Plus: KF3CT Assay for Monocyte Chemoattractant Protein 1 (MCP1/CCL2) Biomarker Activity (AID 2283073); conditions: primary human keratinocytes with fibroblasts; actives raise or lower the signal
How it was run: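 ELISA read-out of MCP-1, 24 h post-dose, in primary human skin keratinocytes co-cultured with fibroblasts. Parallel SRB staining monitors cytotoxicity; changes fitted both directions relative to DMSO.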

[15] = read-out: Matrix Metallopeptidase 9 (MMP9), MMP9 (gene 4318); assay: BSK_KF3CT_MMP9: BioMAP Diversity Plus: KF3CT Assay for Matrix Metallopeptidase 9 (MMP9) Biomarker Activity (AID 2283074); conditions: primary human keratinocytes with fibroblasts; actives raise or lower the signal;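 as to AC50: MMP9 protein level quantified by ELISA in the co-culture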
How it was run: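 Human keratinocyte/foreskin fibroblast co-culture; compound added; 24 h; MMP-9 by ELISA; bidirectional fit vs DMSO baseline.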

[16] = read-out: urokinase plasminogen activator (uPA), PLAU (gene 5328); assay: BSK_KF3CT_uPA: BioMAP Diversity Plus: KF3CT Assay for urokinase plasminogen activator (uPA) Biomarker Activity (AID 2283075); conditions: primary human keratinocytes with fibroblasts; actives raise or lower the signal
How it was run: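 ELISA readout of uPA, analyzed for signal gain or loss relative to DMSO, from a human primary keratinocyte–foreskin fibroblast co-culture measured 24 h after chemical treatment.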

[17] = read-out: CD40, CD40 (gene 958); assay: BSK_LPS_CD40: BioMAP Diversity Plus: LPS Assay for CD40 Biomarker Activity (AID 2283076); conditions: primary human HUVEC with PBMC; actives raise or lower the signal
How it was run: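 In the LPS system of human endothelial cells with peripheral blood mononuclear cells, CD40 levels were read by ELISA 24 h post-treatment. Signal changes in either direction were fitted against the DMSO baseline, with parallel SRB protein staining.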

[18] = read-out: E-selectin (Homo sapiens) (UniProt P16581); assay: BSK_LPS_Eselectin: BioMAP Diversity Plus: LPS Assay for Eselectin Biomarker Activity (AID 2283077); conditions: primary human HUVEC with PBMC; actives raise or lower the signal
How it was run: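 E-selectin ELISA on LPS-stimulated endothelial cell/PBMC co-cultures, read 24 h post-treatment; gains and losses fitted against DMSO. Parallel SRB staining (0.1% SRB after 10% TCA fixation, 560 nm) flags overt cytotoxicity.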

[19] = BSK_LPS_SRB: Viability Assessment in the BioMAP Diversity Plus: LPS Assay (AID 2283079); conditions: primary human HUVEC with PBMC;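 also: total protein by sulforhodamine B absorbance as a cytotoxicity measure; measured one day after compound addition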
How it was run: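 SRB viability endpoint: cells fixed with 10% TCA, stained with 0.1% SRB, read at 560 nm, 24 h post-dose. HUVEC/PBMC co-culture; signal change in either direction scored relative to DMSO.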

[20] = read-out: Interleukin-8 (IL8), CXCL8 (gene 3576); assay: BSK_LPS_IL8: BioMAP Diversity Plus: LPS Assay for Interleukin-8 (IL8) Biomarker Activity (AID 2283078); conditions: primary human HUVEC with PBMC; actives raise or lower the signal
How it was run: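 ELISA read-out of IL-8 after 24 h chemical treatment of LPS-activated endothelial/PBMC human primary co-cultures. Changes either up or down relative to DMSO; overt cytotoxicity checked by sulforhodamine B staining in parallel wells.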

Measured: AC50

Sequence of E-selectin (Homo sapiens) (P16581 whole entry, looked up): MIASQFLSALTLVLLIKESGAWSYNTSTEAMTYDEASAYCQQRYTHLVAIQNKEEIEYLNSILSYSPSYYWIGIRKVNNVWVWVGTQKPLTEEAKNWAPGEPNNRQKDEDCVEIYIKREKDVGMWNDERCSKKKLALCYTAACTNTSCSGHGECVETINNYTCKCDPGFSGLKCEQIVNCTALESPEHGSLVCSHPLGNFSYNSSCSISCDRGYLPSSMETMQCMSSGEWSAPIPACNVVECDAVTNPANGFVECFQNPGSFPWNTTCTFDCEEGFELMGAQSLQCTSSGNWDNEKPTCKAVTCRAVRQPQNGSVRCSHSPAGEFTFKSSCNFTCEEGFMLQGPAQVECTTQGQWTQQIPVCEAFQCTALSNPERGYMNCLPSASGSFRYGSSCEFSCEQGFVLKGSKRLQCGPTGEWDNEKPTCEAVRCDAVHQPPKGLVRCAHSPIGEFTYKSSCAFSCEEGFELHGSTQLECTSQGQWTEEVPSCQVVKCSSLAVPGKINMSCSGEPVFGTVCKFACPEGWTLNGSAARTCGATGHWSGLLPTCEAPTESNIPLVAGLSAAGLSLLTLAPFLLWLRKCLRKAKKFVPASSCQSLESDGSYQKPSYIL

COC(=O)NC(=S)Nc1ccccc1NC(=S)NC(=O)OC
active: [5] 3.97 µM
not listed: [20]
inactive: all other assays above

CCCN(CC)CC1COC2(CCC(C(C)(C)C)CC2)O1 (stereo unspecified)
active: [3] 3.97 µM | [4] 0.602 µM | [5] 1.43 µM | [9] 3.97 µM | [12] 6.62 µM | [14] 0.739 µM | [20] 15.7 µM
inactive: all other assays above

CCOc1nc(F)cc2nc(S(=O)(=O)Nc3c(Cl)cccc3Cl)nn12
active: [9] 34 µM | [18] 20 µM
inactive: all other assays above

CC(C)(C)C(=O)C(Oc1ccc(Cl)cc1)n1cncn1 (stereo unspecified)
inactive: all assays above

CCCCOCN(C(=O)CCl)c1c(CC)cccc1CC
active: [1] 16.5 µM | [2] 31.1 µM | [3] 13.7 µM | [4] 33.3 µM | [5] 34.8 µM | [6] 16.9 µM | [7] 20 µM | [8] 35.2 µM | [9] 26.4 µM | [10] 35.6 µM | [11] 35.3 µM | [12] 31.6 µM | [13] 32.7 µM | [14] 39.1 µM | [15] 25.7 µM | [16] 31.3 µM | [17] 22.5 µM | [18] 31.3 µM | [19] 29.2 µM

N#CN=C1SCCN1Cc1ccc(Cl)nc1
not listed: [20]
inactive: all other assays above

CCC(C)n1c(=O)[nH]c(C)c(Br)c1=O (stereo unspecified)
not listed: [20]
inactive: all other assays above

Reference: PubChem BioAssay (EPA / NIEHS)
